VDR inh – inhibitors of human vitamin D receptor; P11473; VDR-SRC2-3 peptide fluorescence polarization, 2 h; Potency, µM, for inactives: max response, negative = inhibition, actives largely listed as inhibitors; hit rate 0.93% among 400,000; further: on the % scale 0 is the no-effect control and ±100 the full control effect
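Compounds are added to VDR with labelled SRC2-3 coactivator peptide and held 2 h at room temperature. Inhibition of the VDR–peptide interaction is then read as a change in fluorescence polarization.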
BRCA1 expr act – BRCA1 expression activation; hit rate 1.1% among 380,000; Potency, µM (doses to about 46.1 µM), without a hit: at the top dose activation, most hits filed as activators; AID 624202; MCF7-BRCA1-FFLuc reporter, luminescence, 48 h; response scale: scaled: vehicle 0%, 10 µM genistein 100%; further: nearly all actives have a fitted effect of over 80% in size
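Activators of BRCA1 expression were detected as increased firefly luciferase luminescence in engineered MCF7 cells after 48 h compound incubation. Signals were scaled to genistein 10 microM as full activation.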
PLK1 PBD inh – inhibitors of human PLK1 polo-box domain binding | Plk1 PBD binding of FITC phosphopeptide, fluorescence polarization | Potency, µM, for the others: max response, negative = inhibition, most hits filed as inhibitors | hit rate 2.8% among 360,000 | AID 720504; further: series mostly up to about 57 µM; on the % scale 0 is the no-effect control and ±100 the full control effect; nearly all actives have a fitted effect of over 65% in size
Tb PFK block – inhibitors of T. brucei phosphofructokinase; Potency, µM (series often up to 57.5 µM), without a hit: at the top dose activity, negative = inhibition, actives largely listed as inhibitors; O15648; hit rate 0.17% among 330,000; T. brucei PFK, ADP-Glo luminescence;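 further: 0% = uninhibited 1x PFK enzyme wells and -100% = no-enzyme wells; nearly all actives have a fitted effect of over 60% in size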
Target sequence (O15648 whole entry, looked up): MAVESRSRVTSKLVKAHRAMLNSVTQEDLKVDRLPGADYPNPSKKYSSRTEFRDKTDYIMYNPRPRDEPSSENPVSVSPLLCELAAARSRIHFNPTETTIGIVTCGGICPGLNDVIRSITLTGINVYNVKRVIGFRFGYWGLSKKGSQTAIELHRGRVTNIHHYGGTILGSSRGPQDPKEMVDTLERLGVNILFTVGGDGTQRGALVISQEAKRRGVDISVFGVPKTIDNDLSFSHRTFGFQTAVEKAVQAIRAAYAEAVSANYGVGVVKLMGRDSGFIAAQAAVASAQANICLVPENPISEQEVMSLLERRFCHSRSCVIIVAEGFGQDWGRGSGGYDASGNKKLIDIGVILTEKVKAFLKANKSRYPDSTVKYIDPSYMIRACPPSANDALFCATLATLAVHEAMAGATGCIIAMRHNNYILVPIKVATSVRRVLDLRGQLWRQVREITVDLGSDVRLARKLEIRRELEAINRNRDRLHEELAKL
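Compounds were pin-transferred as a titration series up to 57 uM into substrate buffer (0.5 mM F6P, 0.1 mM ATP, pH 8.0), then 1.25 nM PFK was added and reactions ran 45 min before ADP-Glo detection.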
Numbers without * were called inactive; ! = not confirmed by another sample. Compounds with a hit are over-represented: about 3.9% of the library has one in this group of screens. The call rests on the fitted dose curve; in most records, active means well fitted curve in the direction sought with a large enough effect; inconclusive means small, poorly fitted or top-dose-only effect, or another doubt; inactive means no such curve, though single readings can be large; an effect the other way counts as inactive or inconclusive. Potency means the concentration at half of the fitted maximal effect.

Screening COc1cccc(/C=C/c2ccccn2)c1O returned VDR inh -27.3%, BRCA1 expr act 17.4%, PLK1 PBD inh 26.7µM* and Tb PFK block 2.0%.
Screening COc1ccc(C(=O)Nc2ccc3ccccc3c2)cc1OC returned VDR inh -9.5%, BRCA1 expr act 5.62µM*, PLK1 PBD inh -9.9% and Tb PFK block 0.9%.
`COCc1ccc(C(=O)N(C)CC2CCCN(CCc3ccc(OC)cc3)C2)o1` (centres undefined) gave VDR inh -14.9%, BRCA1 expr act 12.6µM*, PLK1 PBD inh -9.7% and Tb PFK block -3.9%.
Clc1cc(Cl)c(OCC#CI)cc1Cl was read as VDR inh 2.82µM*.
`CCOc1ccc(OCC)c(NC(=O)c2cc(-c3cccs3)nc3ccccc23)c1` gave VDR inh -3.2% and BRCA1 expr act 17.9%.
For Cc1cn(C2OC(COC(=O)c3ccccc3)C(OC(=O)c3ccccc3)C2OC(=O)c2ccccc2)c(=O)[nH]c1=O (centres undefined) the results were VDR inh 4.8%, BRCA1 expr act -31.9%, PLK1 PBD inh -10.7% and Tb PFK block 10.0%.
For COc1ccc(CCNc2nc(-c3ccc(OC)c(OC)c3)cc(C(F)(F)F)n2)cc1OC the results were VDR inh 4.8% and BRCA1 expr act -39.2%.
Screening S=c1[nH]nc(-c2ccc(Cl)cc2)n1/N=C/C=C/c1ccco1 returned VDR inh -7.0%, BRCA1 expr act -26.4%, PLK1 PBD inh 26.7µM* and Tb PFK block -22.7%.
`COc1cccc(C=C(C#N)C(=O)c2ccccc2)c1` gave BRCA1 expr act 16.7% and PLK1 PBD inh 2.12µM*.
CCC(CC)c1nnc(NC(=O)COc2ccc3c(c2)OCO3)s1 was read as VDR inh 79.4µM*, BRCA1 expr act 1.3%, PLK1 PBD inh 13.4µM* and Tb PFK block -17.5%.
Screening CCC(=O)Oc1c(Sc2ccc(Cl)cc2)c(C)nn1-c1ccccc1 returned VDR inh 79.4µM*.
Screening CC1(C)CCC(=O)c2ccccc21 returned VDR inh -17.6%, BRCA1 expr act 13.7% and PLK1 PBD inh -7.2%.
`O=C(CNC(=O)c1ccc(N2C(=O)c3ccccc3C2=O)cc1)OCC(=O)c1ccccc1` gave VDR inh -9.1%, BRCA1 expr act -26.7%, PLK1 PBD inh 23.8µM* and Tb PFK block -2.8%.
For Cc1cccc(C)c1OCC(=O)N(Cc1ccccc1F)C1CCS(=O)(=O)C1 (centres undefined) the results were VDR inh 3.0%.
Screening Cc1ccc(N2CC(NC(=O)c3ccc4c(c3)OCO4)CC2=O)cc1 (centres undefined) returned VDR inh 3.5%.
For COc1ccc(NC(=O)Cc2c(C(=O)O)[nH]c3ccccc23)cc1OC the results were VDR inh 4.2%.
`CCOc1ccc(C(=O)N/N=C/c2ccc(-c3ccc(S(=O)(=O)Nc4ncccn4)cc3)o2)cc1` gave VDR inh -2.9%, BRCA1 expr act 1.7%, PLK1 PBD inh -21.1% and Tb PFK block -1.7%.
Screening Cc1c2ccccc2cc[n+]1C returned BRCA1 expr act 0.9%.
Screening Cc1cc[n+](CC#N)cc1 returned BRCA1 expr act 0.5%.
`COc1cc(C(=S)N2CCN(c3cccc(Cl)c3)CC2)ccc1O` gave VDR inh 39.8µM*, BRCA1 expr act -31.3%, PLK1 PBD inh 4.74µM* and Tb PFK block inconclusive.
Screening CCNc1nc(NC(C)C)nc(Oc2ccc(/C=N/O)cc2)n1 returned VDR inh -17.6%, BRCA1 expr act -3.7%, PLK1 PBD inh 4.74µM* and Tb PFK block -4.9%.
COc1cccc(Oc2cn[nH]c2-c2ccc(OCC(=O)NN)cc2O)c1 was read as VDR inh -21.1%, BRCA1 expr act -42.5%, PLK1 PBD inh 37.7µM* and Tb PFK block 2.1%.
Screening O=C(Nc1ccc(F)cc1)Nc1ccc(Cl)cn1 returned VDR inh 2.6%, BRCA1 expr act 62.2%, PLK1 PBD inh -2.3% and Tb PFK block -6.1%.
Screening O=C(COC(=O)CSc1ccc([N+](=O)[O-])cc1)NCCc1ccccc1 returned VDR inh -19.4%, BRCA1 expr act 0.7%, PLK1 PBD inh inconclusive and Tb PFK block 1.5%.
O=C(NCCc1ccccc1)/C(=N\O)c1ccccc1 was read as VDR inh -19.5%, BRCA1 expr act 1.26µM*, PLK1 PBD inh -3.5% and Tb PFK block -3.2%.
Screening O=C(NCCc1ccccc1F)C1CCC(=O)N(CCCN2CCCC2=O)C1 (centres undefined) returned VDR inh -4.0%, BRCA1 expr act -7.7%, PLK1 PBD inh 2.4% and Tb PFK block 1.9%.
Screening CC(=O)N1CC(C)Sc2ccc(S(=O)(=O)NCCc3cccc(C)c3)cc21 (centres undefined) returned VDR inh inconclusive, BRCA1 expr act -1.5%, PLK1 PBD inh 11.9µM* and Tb PFK block 1.3%.
For C/C(=N\NC(=O)c1ccccc1)c1ccc(N2CCCCC2)cc1 the results were VDR inh -6.0%, BRCA1 expr act 11.2µM*, PLK1 PBD inh 1.3% and Tb PFK block -6.9%.
Screening CCOC(=O)c1c(NC2OC(=O)c3c2ccc(OC)c3OC)sc(C(=O)OC(C)(C)C)c1C (centres undefined) returned VDR inh inconclusive, BRCA1 expr act 57.1%, PLK1 PBD inh 23.8µM* and Tb PFK block -0.1%.
COc1ccc(OC)c(C2C(C#N)=C(N)Oc3c2c(C)nn3-c2cccc(Cl)c2)c1 (centres undefined) was read as VDR inh -8.4%, BRCA1 expr act -7.7%, PLK1 PBD inh 23.8µM* and Tb PFK block 0.3%.
`O=S(=O)(c1ccc2ccccc2c1)N1CCOCC1` gave VDR inh -24.2%, BRCA1 expr act 11.7%, PLK1 PBD inh -5.5% and Tb PFK block 0.6%.
`CCOc1ccc(N(CC)C(=O)c2nn(-c3ccc(OC)cc3)c(=O)c3c2c2ccccc2n3C)cc1` gave VDR inh -7.2%, BRCA1 expr act -0.5%, PLK1 PBD inh 26.7µM* and Tb PFK block -3.6%.
Cc1ccc2nc(NC(=O)COC(=O)CSc3nc(C)cc(C)n3)sc2c1 was read as VDR inh 0.4%, BRCA1 expr act 10µM*, PLK1 PBD inh -17.4% and Tb PFK block 0.7%.
O=C(NC1CC1)c1ccc(Cn2c(SCc3cccc(F)c3)nc3cccnc32)cc1 was read as VDR inh 0.7%.
For Cc1ccccc1OCC(=O)Nc1ccc(C(=O)OCc2cc(=O)n3ccsc3n2)cc1 the results were VDR inh 14.6%.
CCCCCCCCCCCCCCCC(=O)NCC(=O)O was read as VDR inh -1.6%.

Screening data (PubChem)
